# Measurements taken from paper PMC7862700, “An all-to-all approach to the identification of sequence-specific readers for epigenetic DNA modifications on cytosine”.
# Experiments:
# Experiment in all cases: DAPPL (digital affinity profiling via proximity ligation, sequencing); 10 mM Tris-HCl pH 7.5, 50 mM NaCl, 1 mM DTT, 4% glycerol, room temperature, 30 min; GST-TFs on glutathione beads, 16-mer random dsDNA library, 0.1% formaldehyde crosslink after washing; high values mean tight binding
# Conditions in all cases: protein: recombinant; tags: N-terminal GST; dsDNA, one strand shown
# FLI1 = biological target: T1, FLI1 (Homo sapiens, UniProt Q01543 1-452)
# T1 sequence: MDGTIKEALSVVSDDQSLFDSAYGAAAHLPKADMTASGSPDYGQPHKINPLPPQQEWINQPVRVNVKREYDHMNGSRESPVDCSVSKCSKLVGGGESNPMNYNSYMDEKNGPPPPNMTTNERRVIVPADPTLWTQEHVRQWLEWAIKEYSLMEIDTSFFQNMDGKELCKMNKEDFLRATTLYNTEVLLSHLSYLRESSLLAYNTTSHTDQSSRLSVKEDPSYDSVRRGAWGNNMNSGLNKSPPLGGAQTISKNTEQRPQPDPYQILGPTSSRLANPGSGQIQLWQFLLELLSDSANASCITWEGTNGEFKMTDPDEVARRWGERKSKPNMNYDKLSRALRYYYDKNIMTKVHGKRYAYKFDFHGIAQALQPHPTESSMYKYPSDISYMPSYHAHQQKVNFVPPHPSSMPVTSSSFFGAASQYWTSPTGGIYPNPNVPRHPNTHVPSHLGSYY
# How it was run: (§1)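 Human transcription factors were made in yeast as GST fusions, captured on glutathione beads and barcoded with DNA. With a tag-only sample included, the pool was incubated with 200 nmole of a random double-stranded 16-mer DNA library in Tris/NaCl/DTT/glycerol buffer at room temperature for 30 min, then crosslinked with 0.1% formaldehyde after washing, ligated by proximity, amplified and sequenced. For binding signal, each hexamer's read frequency for a factor is divided by its frequency for the tag-only sample.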
# GABPA = biological target: T2, GABPA (Homo sapiens, UniProt Q06546 1-454)
# T2 sequence: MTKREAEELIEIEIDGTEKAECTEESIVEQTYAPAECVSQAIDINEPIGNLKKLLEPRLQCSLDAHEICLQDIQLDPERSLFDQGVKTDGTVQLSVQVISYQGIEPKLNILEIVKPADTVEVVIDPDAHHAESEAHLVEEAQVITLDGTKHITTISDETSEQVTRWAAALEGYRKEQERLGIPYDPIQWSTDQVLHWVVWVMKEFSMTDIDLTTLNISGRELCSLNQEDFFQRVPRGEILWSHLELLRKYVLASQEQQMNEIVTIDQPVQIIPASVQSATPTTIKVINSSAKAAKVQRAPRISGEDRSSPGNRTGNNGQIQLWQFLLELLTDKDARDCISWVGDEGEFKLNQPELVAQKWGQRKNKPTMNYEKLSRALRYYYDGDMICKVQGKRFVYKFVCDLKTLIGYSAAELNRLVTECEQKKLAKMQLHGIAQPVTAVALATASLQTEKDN
# How it was run: as §1
# ELF1 = ELF1 (Homo sapiens, UniProt P32519 1-619)
# Chain of ELF1 (P32519 whole entry): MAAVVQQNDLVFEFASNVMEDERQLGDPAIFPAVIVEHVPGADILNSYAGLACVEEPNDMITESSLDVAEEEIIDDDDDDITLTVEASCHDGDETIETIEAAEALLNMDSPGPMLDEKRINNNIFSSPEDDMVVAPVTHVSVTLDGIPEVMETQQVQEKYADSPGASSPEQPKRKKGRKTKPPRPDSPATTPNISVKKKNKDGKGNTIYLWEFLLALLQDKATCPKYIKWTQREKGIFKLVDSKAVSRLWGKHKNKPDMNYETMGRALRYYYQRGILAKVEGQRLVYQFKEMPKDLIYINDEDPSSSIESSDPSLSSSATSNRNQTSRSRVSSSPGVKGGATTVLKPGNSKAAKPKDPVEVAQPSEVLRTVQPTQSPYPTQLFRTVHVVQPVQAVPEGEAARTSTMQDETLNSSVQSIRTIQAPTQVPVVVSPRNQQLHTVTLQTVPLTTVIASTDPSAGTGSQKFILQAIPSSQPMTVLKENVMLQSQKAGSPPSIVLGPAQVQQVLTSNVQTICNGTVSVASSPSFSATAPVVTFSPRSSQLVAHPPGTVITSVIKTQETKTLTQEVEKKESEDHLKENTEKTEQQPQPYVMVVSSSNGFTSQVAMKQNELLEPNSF
# How it was run: as §1
# EHF = biological target: T3, EHF (Homo sapiens, UniProt Q9NZC4 1-300)
# T3 sequence: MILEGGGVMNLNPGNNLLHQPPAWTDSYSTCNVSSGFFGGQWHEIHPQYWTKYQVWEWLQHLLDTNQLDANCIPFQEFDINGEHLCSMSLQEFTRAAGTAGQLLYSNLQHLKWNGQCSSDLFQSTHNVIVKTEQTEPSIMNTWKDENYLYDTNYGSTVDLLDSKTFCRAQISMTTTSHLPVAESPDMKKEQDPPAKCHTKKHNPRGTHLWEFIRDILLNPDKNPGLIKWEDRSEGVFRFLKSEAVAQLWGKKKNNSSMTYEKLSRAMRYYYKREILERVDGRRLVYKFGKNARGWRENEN
# How it was run: as §1
# SPIB = SPIB (Homo sapiens, UniProt Q01892 1-262)
# Chain of SPIB (Q01892 whole entry): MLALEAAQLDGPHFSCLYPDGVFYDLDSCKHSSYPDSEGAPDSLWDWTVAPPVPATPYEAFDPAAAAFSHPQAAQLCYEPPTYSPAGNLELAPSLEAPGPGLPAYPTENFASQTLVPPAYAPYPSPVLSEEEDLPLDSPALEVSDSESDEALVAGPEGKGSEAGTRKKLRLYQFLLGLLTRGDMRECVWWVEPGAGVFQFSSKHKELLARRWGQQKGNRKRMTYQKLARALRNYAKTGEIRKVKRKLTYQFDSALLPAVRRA
# How it was run: as §1
# ELF4 = ELF4 (Homo sapiens, UniProt Q99607 1-663)
# Chain of ELF4 (Q99607 whole entry): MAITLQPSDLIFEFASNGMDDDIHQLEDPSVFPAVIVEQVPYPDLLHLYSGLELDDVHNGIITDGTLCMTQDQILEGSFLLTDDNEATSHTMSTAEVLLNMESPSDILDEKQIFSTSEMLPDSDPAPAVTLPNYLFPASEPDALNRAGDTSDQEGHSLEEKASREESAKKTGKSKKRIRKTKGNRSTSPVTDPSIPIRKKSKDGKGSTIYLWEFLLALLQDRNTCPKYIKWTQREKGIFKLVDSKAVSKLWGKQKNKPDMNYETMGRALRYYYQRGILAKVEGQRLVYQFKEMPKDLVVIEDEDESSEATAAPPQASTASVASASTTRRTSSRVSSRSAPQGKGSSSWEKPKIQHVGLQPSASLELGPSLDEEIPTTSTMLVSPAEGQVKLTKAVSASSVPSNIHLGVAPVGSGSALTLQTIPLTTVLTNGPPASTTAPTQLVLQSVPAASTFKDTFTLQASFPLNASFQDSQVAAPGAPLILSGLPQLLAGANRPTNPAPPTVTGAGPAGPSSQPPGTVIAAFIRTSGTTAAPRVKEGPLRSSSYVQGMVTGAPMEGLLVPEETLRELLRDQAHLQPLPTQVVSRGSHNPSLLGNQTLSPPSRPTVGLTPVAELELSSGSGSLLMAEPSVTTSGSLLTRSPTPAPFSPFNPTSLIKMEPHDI
# How it was run: as §1
# ELK4 = biological target: T4, ELK4 (Homo sapiens, UniProt P28324-2 1-405)
# T4 sequence: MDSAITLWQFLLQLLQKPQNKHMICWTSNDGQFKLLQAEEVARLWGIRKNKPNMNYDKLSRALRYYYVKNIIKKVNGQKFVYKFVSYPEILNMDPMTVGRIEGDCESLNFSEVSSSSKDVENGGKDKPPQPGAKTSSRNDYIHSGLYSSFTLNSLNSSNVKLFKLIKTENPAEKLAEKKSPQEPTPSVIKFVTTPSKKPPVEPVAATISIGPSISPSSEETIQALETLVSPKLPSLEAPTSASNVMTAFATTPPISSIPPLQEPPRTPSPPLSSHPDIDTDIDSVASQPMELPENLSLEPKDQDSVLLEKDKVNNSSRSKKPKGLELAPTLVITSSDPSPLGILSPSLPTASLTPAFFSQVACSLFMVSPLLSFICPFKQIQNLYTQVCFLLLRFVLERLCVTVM
# How it was run: as §1
# ELF3 = biological target: T5, ELF3 (Homo sapiens, UniProt P78545 1-371)
# T5 sequence: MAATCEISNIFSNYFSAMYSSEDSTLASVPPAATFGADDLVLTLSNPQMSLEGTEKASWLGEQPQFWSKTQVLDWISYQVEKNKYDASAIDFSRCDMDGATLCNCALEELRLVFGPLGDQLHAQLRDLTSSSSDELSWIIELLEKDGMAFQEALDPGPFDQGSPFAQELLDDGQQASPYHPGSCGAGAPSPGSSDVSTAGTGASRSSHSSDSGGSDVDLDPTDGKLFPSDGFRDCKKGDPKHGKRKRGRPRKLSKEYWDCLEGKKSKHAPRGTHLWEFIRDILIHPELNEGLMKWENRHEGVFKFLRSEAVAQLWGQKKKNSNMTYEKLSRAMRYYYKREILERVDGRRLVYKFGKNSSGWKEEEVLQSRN
# How it was run: as §1
# ETV1 = ETV1 (Homo sapiens, UniProt P50549 1-477)
# Chain of ETV1 (P50549 whole entry): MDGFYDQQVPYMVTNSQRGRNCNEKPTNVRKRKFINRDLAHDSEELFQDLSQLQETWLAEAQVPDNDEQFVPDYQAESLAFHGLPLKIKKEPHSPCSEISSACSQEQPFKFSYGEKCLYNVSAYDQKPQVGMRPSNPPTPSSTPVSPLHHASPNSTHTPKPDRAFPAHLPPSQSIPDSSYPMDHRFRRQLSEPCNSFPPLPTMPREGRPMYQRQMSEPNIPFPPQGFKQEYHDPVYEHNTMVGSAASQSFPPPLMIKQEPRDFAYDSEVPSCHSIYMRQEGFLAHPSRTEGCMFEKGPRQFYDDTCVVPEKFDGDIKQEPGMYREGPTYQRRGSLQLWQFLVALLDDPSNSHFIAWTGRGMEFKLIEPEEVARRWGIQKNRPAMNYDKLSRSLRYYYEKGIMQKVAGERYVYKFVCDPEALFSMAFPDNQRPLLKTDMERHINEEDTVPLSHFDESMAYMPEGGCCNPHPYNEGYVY
# How it was run: as §1
# ETV3L = biological target: T6, ETV3L (Homo sapiens, UniProt Q6ZN32 1-361)
# T6 sequence: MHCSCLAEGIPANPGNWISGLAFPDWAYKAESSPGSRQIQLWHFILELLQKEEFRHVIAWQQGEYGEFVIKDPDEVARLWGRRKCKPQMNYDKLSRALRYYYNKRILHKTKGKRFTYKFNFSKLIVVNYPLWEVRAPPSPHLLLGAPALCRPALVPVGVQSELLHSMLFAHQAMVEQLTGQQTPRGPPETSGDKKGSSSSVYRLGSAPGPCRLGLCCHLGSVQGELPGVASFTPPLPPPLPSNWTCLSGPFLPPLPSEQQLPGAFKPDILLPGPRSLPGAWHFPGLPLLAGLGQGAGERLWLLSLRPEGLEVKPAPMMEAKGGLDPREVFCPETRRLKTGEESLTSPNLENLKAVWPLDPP
# How it was run: as §1
# ETS2 = biological target: T7, ETS2 (Homo sapiens, UniProt P15036 1-469)
# T7 sequence: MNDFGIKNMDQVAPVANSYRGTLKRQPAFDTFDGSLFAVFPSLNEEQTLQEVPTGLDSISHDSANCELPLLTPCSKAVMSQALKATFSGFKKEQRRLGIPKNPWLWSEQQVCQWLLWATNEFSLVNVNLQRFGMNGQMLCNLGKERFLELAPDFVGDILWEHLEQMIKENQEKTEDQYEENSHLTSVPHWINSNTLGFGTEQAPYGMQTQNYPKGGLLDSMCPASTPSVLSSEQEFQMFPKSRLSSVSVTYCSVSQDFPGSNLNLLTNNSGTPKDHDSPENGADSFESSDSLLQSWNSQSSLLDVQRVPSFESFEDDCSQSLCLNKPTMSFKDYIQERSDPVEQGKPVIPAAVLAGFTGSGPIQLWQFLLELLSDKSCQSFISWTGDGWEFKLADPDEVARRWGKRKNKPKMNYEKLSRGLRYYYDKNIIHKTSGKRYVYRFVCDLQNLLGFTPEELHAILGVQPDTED
# How it was run: as §1
# ETV7 = biological target: T8, ETV7 (Homo sapiens, UniProt Q9Y603 1-341)
# T8 sequence: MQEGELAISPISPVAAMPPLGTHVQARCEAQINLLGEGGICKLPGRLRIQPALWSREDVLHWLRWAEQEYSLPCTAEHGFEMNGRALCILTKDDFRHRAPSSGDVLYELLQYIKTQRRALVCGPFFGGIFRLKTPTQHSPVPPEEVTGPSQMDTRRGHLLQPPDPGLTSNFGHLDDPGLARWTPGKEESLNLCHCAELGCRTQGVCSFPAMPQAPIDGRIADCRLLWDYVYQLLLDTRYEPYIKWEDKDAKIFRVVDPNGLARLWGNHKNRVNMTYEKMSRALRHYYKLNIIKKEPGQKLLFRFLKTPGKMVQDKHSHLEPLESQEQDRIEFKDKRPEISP
# How it was run: as §1
# ELK1 = biological target: T9, ELK1 (Homo sapiens, UniProt P19419 1-428)
# T9 sequence: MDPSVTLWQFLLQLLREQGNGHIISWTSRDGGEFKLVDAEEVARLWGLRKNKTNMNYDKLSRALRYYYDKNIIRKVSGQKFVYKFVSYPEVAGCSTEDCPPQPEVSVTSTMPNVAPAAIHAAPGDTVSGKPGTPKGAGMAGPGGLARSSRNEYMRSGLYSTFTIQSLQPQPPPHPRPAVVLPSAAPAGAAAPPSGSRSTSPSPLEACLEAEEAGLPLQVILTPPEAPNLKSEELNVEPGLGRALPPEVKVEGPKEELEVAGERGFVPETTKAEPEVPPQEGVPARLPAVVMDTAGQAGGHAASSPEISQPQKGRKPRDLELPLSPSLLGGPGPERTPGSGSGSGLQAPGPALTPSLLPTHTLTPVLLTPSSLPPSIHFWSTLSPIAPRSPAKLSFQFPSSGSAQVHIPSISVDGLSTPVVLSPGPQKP
# How it was run: as §1
# ELK3 = biological target: T10, ELK3 (Homo sapiens, UniProt P41970 1-407)
# T10 sequence: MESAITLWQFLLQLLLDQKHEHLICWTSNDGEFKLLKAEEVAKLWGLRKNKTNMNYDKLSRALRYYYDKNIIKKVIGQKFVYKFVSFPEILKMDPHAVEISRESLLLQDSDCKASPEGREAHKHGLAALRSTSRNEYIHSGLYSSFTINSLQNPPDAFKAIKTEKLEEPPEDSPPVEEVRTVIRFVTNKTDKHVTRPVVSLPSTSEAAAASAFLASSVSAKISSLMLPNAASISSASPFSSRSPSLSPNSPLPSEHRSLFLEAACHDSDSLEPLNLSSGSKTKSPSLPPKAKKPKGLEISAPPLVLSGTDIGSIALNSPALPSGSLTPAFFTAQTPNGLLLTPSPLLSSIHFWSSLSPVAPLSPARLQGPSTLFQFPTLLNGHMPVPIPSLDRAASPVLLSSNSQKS
# How it was run: as §1
# ETV2 = biological target: T11, ETV2 (Homo sapiens, UniProt O00321 1-342)
# T11 sequence: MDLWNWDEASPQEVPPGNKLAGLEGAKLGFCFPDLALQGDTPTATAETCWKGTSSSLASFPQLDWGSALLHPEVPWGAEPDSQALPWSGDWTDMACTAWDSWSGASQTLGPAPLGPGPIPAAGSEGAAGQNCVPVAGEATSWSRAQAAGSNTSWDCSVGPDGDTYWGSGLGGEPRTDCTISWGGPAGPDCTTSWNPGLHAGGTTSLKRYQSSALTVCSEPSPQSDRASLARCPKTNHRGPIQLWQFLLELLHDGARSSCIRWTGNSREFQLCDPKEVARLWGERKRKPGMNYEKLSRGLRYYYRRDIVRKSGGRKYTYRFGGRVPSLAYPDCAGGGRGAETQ
# How it was run: as §1
# ETV6 = ETV6 (Homo sapiens, UniProt P41212 1-452)
# Chain of ETV6 (P41212 whole entry): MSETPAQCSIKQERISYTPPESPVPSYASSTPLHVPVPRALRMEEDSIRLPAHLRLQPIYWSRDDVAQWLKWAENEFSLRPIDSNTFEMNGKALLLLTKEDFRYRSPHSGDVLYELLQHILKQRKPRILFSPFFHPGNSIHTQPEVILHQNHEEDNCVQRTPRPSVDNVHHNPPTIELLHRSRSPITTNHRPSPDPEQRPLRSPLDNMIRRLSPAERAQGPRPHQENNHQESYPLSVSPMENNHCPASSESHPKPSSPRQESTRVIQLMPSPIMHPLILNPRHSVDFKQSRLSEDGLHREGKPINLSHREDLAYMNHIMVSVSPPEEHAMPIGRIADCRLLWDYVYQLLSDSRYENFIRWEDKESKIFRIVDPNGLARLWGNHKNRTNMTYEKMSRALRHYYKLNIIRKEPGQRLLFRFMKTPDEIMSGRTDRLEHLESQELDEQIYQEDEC
# How it was run: as §1
Sequence,binding signal (FLI1),binding signal (GABPA),binding signal (ELF1),binding signal (EHF),binding signal (SPIB),binding signal (ELF4),binding signal (ELK4),binding signal (ELF3),binding signal (ETV1),binding signal (ETV3L),binding signal (ETS2),binding signal (ETV7),binding signal (ELK1),binding signal (ELK3),binding signal (ETV2),binding signal (ETV6)
TGTGAT,"1.16 fold enrichment (6-mer frequency, TF over GST control)","1.01 fold enrichment (6-mer frequency, TF over GST control)","1.01 fold enrichment (6-mer frequency, TF over GST control)","1.03 fold enrichment (6-mer frequency, TF over GST control)","1.01 fold enrichment (6-mer frequency, TF over GST control)","1.05 fold enrichment (6-mer frequency, TF over GST control)","1.07 fold enrichment (6-mer frequency, TF over GST control)","1.14 fold enrichment (6-mer frequency, TF over GST control)","1.08 fold enrichment (6-mer frequency, TF over GST control)","1.01 fold enrichment (6-mer frequency, TF over GST control)","1.09 fold enrichment (6-mer frequency, TF over GST control)","1.05 fold enrichment (6-mer frequency, TF over GST control)",–,–,–,–
CCATGG,"1.08 fold enrichment (6-mer frequency, TF over GST control)",–,"1 fold enrichment (6-mer frequency, TF over GST control)","1.06 fold enrichment (6-mer frequency, TF over GST control)",–,"1.06 fold enrichment (6-mer frequency, TF over GST control)",–,–,–,"1.02 fold enrichment (6-mer frequency, TF over GST control)",–,–,"1.05 fold enrichment (6-mer frequency, TF over GST control)","1.06 fold enrichment (6-mer frequency, TF over GST control)","1.05 fold enrichment (6-mer frequency, TF over GST control)","1.03 fold enrichment (6-mer frequency, TF over GST control)"
